Bioassay records (PubChem BioAssay)
AmpC no deterg – qHTS Inhibitors of AmpC Beta-Lactamase (assay without detergent); Potency, µM (titrated, usually from 57.1 µM), inactives show top-dose activity change, negative = inhibition, actives largely listed as inhibitors; 330,000 tested, 0.52% active; AID 485341, 2010; P00811; AmpC nitrocefin hydrolysis, absorbance 480 nm, 0.0001% Triton;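 also: potency is read from the fitted curve at half-maximal effect; plate controls were no compound for no effect and no enzyme for full effect; nearly all actives have a fitted effect of over 20% in size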
Target sequence (P00811 whole entry, looked up): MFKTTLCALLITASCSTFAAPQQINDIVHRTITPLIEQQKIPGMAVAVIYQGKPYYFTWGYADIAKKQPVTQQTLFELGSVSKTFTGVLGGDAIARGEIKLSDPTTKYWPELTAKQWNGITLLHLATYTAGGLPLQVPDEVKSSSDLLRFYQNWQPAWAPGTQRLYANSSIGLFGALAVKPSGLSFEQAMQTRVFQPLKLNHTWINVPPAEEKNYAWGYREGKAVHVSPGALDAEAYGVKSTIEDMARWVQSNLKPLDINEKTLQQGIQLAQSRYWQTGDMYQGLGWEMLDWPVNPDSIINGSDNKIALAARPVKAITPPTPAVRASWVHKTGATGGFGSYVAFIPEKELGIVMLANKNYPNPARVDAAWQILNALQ
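20 mM phosphate pH 7.0 + 0.01% (detergent screen) or 0.0001% Triton X-100; 5.3 nM AmpC reagent; cpd preinc 15 min RT; nitrocefin (800 uM stock) to start; A480 q20 s × 4 min; Activity was normalised to no-enzyme and no-compound control wells.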
AMA1-RON2 inh – qHTS for Inhibitors of AMA1-RON; Towards Development of Antimalarial Drug Lead: Primary Screen; Plasmodium falciparum AMA1 (3D7) - RON2 peptide interaction; AlphaScreen AMA1-biotinylated RON2 peptide binding; Potency, µM (doses to about 58.2 µM), for the others: top-dose activity change, negative = inhibition, most hits filed as inhibitors; 360,000 tested, 0.2% active;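 also: potency is read from the fitted curve at half-maximal effect; 0% = vehicle wells and -100% = peptide control; nearly all actives have a fitted effect of over 45% in size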
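AMA1 (3D7) with his tag at 25 nM final met compounds first, then biotinylated RON2 peptide at 25 nM; detection used donor plus acceptor beads, 10 µg/mL apiece, read by AlphaScreen after 30 min at room temperature.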
AmpC inh detg – qHTS Inhibitors of AmpC Beta-Lactamase (assay with detergent). P00811. AmpC hydrolysis of nitrocefin, absorbance 480 nm, 0.01% Triton. Potency, µM (titrated, usually from 114 µM), inactives show at the highest dose activity change, negative = inhibition, usual class: inhibitors. 370,000 tested, 0.041% active;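 also: potency is read from the fitted curve at half-maximal effect; 0% = no-compound wells and -100% = no-enzyme wells; nearly all actives have a fitted effect of over 25% in size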
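20 mM phosphate pH 7.0 + 0.01% (detergent screen) or 0.0001% Triton X-100; 5.3 nM AmpC reagent; cpd preinc 15 min RT; nitrocefin (800 uM stock) to start; A480 q20 s × 4 min; Activity was normalised to no-enzyme and no-compound control wells.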
Shiga inhibitor – A qHTS for Small Molecule Inhibitors of Shiga Toxin; Vero cells, Shiga toxin protein synthesis inhibition reporter; inhibition, % at 38.7 µM; 290,000 tested, 9.2% active; in the data active = inhibition mostly above about 28%, no sharp cut-off; inactive = mostly below about 43%; also: 0% is about no effect
CHX counter – Cycloheximide Counterscreen for Small Molecule Inhibitors of Shiga Toxin; 300,000 tested, 12% active; AID 2314, 2010; cell reporter, cycloheximide protein synthesis inhibition counterscreen; max response, %; in the data active = max response mostly above about 13%, no sharp cut-off; inactive = mostly below about 14%; also: read at 38.3 µM for the half of the compounds with a filed dose; 0% is about no effect
SARS PLP yeast – qHTS of Yeast-based Assay for SARS-CoV PLP; 330,000 tested, 0.19% active; S. cerevisiae expressing SARS-CoV PLpro, growth rescue; Potency, µM (highest dose often 32.9 µM), without a hit: at the top dose activity, positive = growth rescue, hits mostly activators; AID 485353, 2010; calls by dose curve; also: potency is read from the fitted curve at half-maximal effect; 0% is about no effect; nearly all actives have a fitted effect of over 55% in size
* marks the source's active call; other numbers are inactive results; ? = inconclusive; nt = no result shown; [ ] = remark or other dose. This excerpt belongs to a sample that is enriched for hits. Unless noted, calls follow the shape of the dose curve; as a rule, active = well fitted curve in the direction sought with a large enough effect; inconclusive = small, poorly fitted or top-dose-only effect, or another doubt; inactive = no such curve, though single readings can be large; an effect the other way counts as inactive or inconclusive.

SMILES	AmpC no deterg	AMA1-RON2 inh	AmpC inh detg	Shiga inhibitor	CHX counter	SARS PLP yeast
Cc1ccccc1Cn1nnc(-c2ccc(F)cc2)n1	-10%	22%	4%	30*	19*	-3%
CC1(C)CC(=O)c2cnc(NC(=O)c3ccco3)nc2C1	-14%	5%	?	84*	20	-20%
Cc1ccc(C(=O)NC2CCCCCCC2)c(Cl)c1	-13%	6%	?	nt	16*	1%
O=C(NC1CC1)c1ccc(CSCc2ccccc2Cl)o1	1%	-5%	-3%	18	26*	-4%
N/C(=N\OC(=O)COc1ccc([N+](=O)[O-])cc1)c1cccnc1	-32%	9%	?	15	-2	1%
Cc1ccc(NC(=S)Nc2nc(CC(=O)Nc3ccccc3)cs2)cc1	14µM*	65%	-2%	15	14*	5%
CC1CCC2(CC1)NC(=O)N(CC(=O)Nc1cccnc1Cl)C2=O (centres undefined)	-11%	0%	2%	nt	nt	-4%
COc1cc(NC(=O)NC2Cc3ccccc3C2)cc(OC)c1	-21%	12%	-8%	53*	20*	-2%
CCc1ccc(NC(=O)C(=O)NNC(=O)c2cccc(OC)c2)cc1	-24%	79%	-8%	-10	1	-1%
NC(=O)COc1ccccc1C(=O)O	-3%	0%	4%	-3	-3	-1%
O=c1oc2cc(O)ccc2c2oc3cc(O)ccc3c12	-33%	-8%	?	31*	13*	-6%
COc1ccc(C(=O)NCCc2nnc3ccc(SCC(=O)Nc4ccccc4)nn23)cc1	-34%	1%	-2%	73*	44*	-9%
Cc1nc(C(F)(F)F)ccc1C(=O)Nc1ccc2ccccc2n1	-13%	68%	-12%	49*	21*	-1%
CNCc1ccccc1Sc1cccc(O)c1	-15%	-2%	-17%	-1	-3	4%
Cc1c(C)n(CCO)c2ncnc(Nc3ccc(F)cc3)c12	-16%	-10%	0%	69*	18	2%
Cc1ccc(C(=O)Nc2ccc(C(=O)N/N=C/c3c[nH]c4ccccc34)cc2)cc1	-31%	26%	?	-6	12	-17%
COc1ccc(S(=O)(=O)N2CCCCC2c2cc(C(=O)Nc3ccc(F)c(Cl)c3)no2)cc1 (centres undefined)	nt	1%	nt	nt	nt	nt
Cc1[nH]c(C)c(S(=O)(=O)NCc2ccccc2Cl)c1C(=O)N1CCCC1	-14%	15%	?	1	-5	17%
Clc1ccc(-n2nnc(-c3cccnc3)n2)cc1Cl	-7%	28%	-3%	41*	41*	-2%
N#Cc1c(/N=C/c2cccs2)sc2c1CCCCC2	-25%	?	-14%	86*	35*	-14%
COc1ccccc1CCNC(=O)c1nc(-c2cccs2)no1	-9%	-21%	-11%	67*	29*	-2%
O=C1C2CCC(C2)C1CN1CCOCC1 (centres undefined)	nt	-8%	nt	nt	nt	nt
Cc1c(C(=O)OCCN2CCCCC2)oc2ccccc12	-12%	-2%	-16%	21	14*	-2%
CCOc1ccccc1NC(=O)CN1C(=O)C(=O)c2ccccc21	nt	nt	21%	nt	nt	nt
Cc1ccc(/C=N/c2sc3c(c2C#N)CCC3)o1	-21%	-18%	?	2	1	-2%
SMILES	AmpC no deterg	AMA1-RON2 inh	AmpC inh detg	Shiga inhibitor	CHX counter	SARS PLP yeast
Cc1cc(NC(=O)c2ccco2)ncc1NC(=O)Cc1ccccc1	-13%	14%	?	70	19*	-2%
CCOc1ccc(NC(=O)c2sc3ccccc3c2Cl)cc1	nt	nt	11%	nt	nt	nt
C=Cc1ccc(Cn2c(C(=O)O)c(CNCc3cccs3)c3ccc(C)cc32)cc1	nt	nt	12%	nt	nt	nt
C#CCNC(=O)/C=C/c1ccc(C)cc1	-12%	5%	-8%	46	36*	9%
Cc1ccc(C(=O)Nc2ccc(NC(=O)c3ccccc3Cl)c(C)c2)cc1	nt	-3%	nt	nt	nt	nt
CC(C)(O)C(=O)NN(Cc1ccccc1)c1ccccc1	-11%	5%	?	33*	28*	-5%
Cc1ccc(C(=O)Nc2nnc(S(=O)(=O)N3c4ccccc4CC3C)s2)cc1 (centres undefined)	nt	nt	16%	nt	nt	nt
O=C(NC1=NCCS1)c1ccc(C(F)(F)F)cc1	-10%	61%	-3%	96*	34*	-2%
CN(C)/C=N/c1ncc(C(=O)c2ccccc2)s1	-12%	-9%	4%	66*	52*	2%
Cc1cc(N/C=C/C(=O)c2ccc(Br)cc2)no1	-17%	1%	?	49*	16*	0%
COC(=O)c1cc(-c2ccc3c(c2)OCO3)nc2ccccc12	-15%	68%	?	7	0	2%
Cc1ccc(NC(=O)c2c(C(=O)Nc3ccccc3)sc3nc(C)cc(=O)n23)c(C)c1	nt	nt	1%	nt	nt	nt
Cc1ccc(NC(=O)Cn2c(=O)n(Cc3nc(-c4ccccc4)no3)c(=O)c3ccccc32)cc1C	nt	nt	-1%	nt	nt	nt
CCN(CC)C(=O)COc1ccc2c(-c3ccc(OC)cc3)cc(=O)oc2c1	77%	-4%	-4%	-12	0	-1%
COc1ccc(CCc2nnc(CCC(=O)NCCc3ncccc3C)o2)cc1	23%	6%	-1%	25	21*	1%
Cn1/c(=N/N=C/c2ccc(N3CCOCC3)cc2)sc2ccccc21	2%	-1%	1%	71*	37*	-1%
NC(=O)CSc1nnnn1CC(CC(=O)O)c1ccccc1 (centres undefined)	-11%	-5%	6%	-1	-2	-6%
CC(=O)Oc1ccc(Oc2ccc(-c3noc(C)n3)cc2)cc1	-5%	2%	-4%	83*	32*	-4%
CC(C)c1ccc(NC(=O)Cn2c(=O)oc3ccccc32)cc1	-3%	11%	-1%	32*	24	1%
O=C(O)CC/C(=N\Nc1ccc(S(=O)(=O)N2CCCC2)cc1[N+](=O)[O-])c1cccs1	-30%	-24%	?	-20	-3	-6%
